Compound activity: PubChem BioAssay, several laboratories
Only some compounds are listed: those with a hit (about 4.3% of all), similar ones and a draw of the others.
MITF TRPM1 HTS: activators of MITF-driven TRPM1 promoter reporter, primary screen, cell-based, SK-MEL-5, luciferase, single point. AID 588334, 2011. SK-MEL-5 TRPM1-promoter luciferase, 24 h; % of positive control, neutral wells = 0. 300,000 compounds, 0.75% hits. activation, % at 12.5 µM;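 active = mean activation of at least 80% with every replicate also reaching 80%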;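 also: 0% = neutral control wells and 100% = parthenolide positive control wells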
HSF1 activator: HSF-1 activators, primary screen, NIH3T3-HGL cells, MG132 stress, luminescence, single point. NIH3T3-HGL HSF-1 luciferase reporter, 8 h; 100% = twice DMSO control signal. activation, % at 9 µM. 300,000 compounds, 1.7% hits;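 active = mean replicate activation of at least 50% with a set share of replicates each reaching 50%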;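 also: 0% = median of the neutral control wells and 100% = twice that signal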
HSF1 inh: HSF1 inhibitors in luciferase reporter cells, primary screen, cell-based, NIH3T3, luminescence; 300,000 compounds, 0.77% hits; activity change, negative = inhibition, % at 7.5 µM (by protocol); NIH3T3-HGL HSE-luciferase, MG132-induced, luminescence 8 h; hits give low values;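 active = more than half of replicate wells show activity change below -50%, luminescence cut by over half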;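 also: luciferase reports HSF-1 transcriptional activity via heat shock element; 0% = median of DMSO wells and -100% = zero luminescence signal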
Wnt act: Wnt/beta-catenin pathway activators, primary screen, cell-based, plate reader, single point | Wnt/beta-catenin reporter cell assay, activator | activation, % at 9.35 µM | 300,000 compounds, 1.2% hits | AID 743398, 2014; in the data active = activation above about 30%, passing the limit was not always enough;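 also: 0% = neutral control wells and 100% = positive control wells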
esBAF inh: Bmi1 luciferase reporter increase in mESCs, primary screen, esBAF inhibitor project, mouse ES cells, Bmi1 luciferase knock-in, single point | 24 h; 100% = twice the neutral-well signal | reporter increase, % at 12.5 µM | 350,000 compounds, 2% hits; in the data active = activation above about 40%;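 also: 0% = median of the plate's neutral control wells and 100% = double that signal; a rise in the Bmi1 reporter signal indicates esBAF inhibition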
SMARCA2 activ: SMARCA2 (BRM) function activators, primary screen, cell-based, luminescence, high throughput; MG213 cells, MMTV-luciferase reporter, dexamethasone, overnight; activation, % at 9.1 µM; 370,000 compounds, 1% hits; AID 652017, 2013; in the data active = activation above about 7.8%;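 also: 0% = vehicle wells and 100% = reference activator wells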
* hit, by the source's call; . = no result shown.

SMILES	MITF TRPM1 HTS	HSF1 activator	HSF1 inh	Wnt act	esBAF inh	SMARCA2 activ
O=C(Nc1nc(-c2ccc3c(c2)OCCO3)cs1)C1CCCC1	144*	29	28	44*	.	-3
Cc1ccc2cc(/C=C/C(=O)c3ccco3)c(Cl)nc2c1	.	119*	68	60*	.	6
Cc1ccc(S(=O)(=O)N2C[C@@H](O)COC[C@@H]3O[C@H](CC(=O)NCCN4CCCCC4)CC[C@H]32)cc1	.	.	.	.	-6	.
O=C(Cc1ccccc1)N/N=C/c1ccc(OC(=O)/C=C\c2ccco2)cc1	-8	19	0	104*	-1	-1
COC(=O)Nc1nnc(-c2ccccc2OC)s1	45	30	18	49*	.	7
COc1ccccc1C(=O)Nc1ccc2c(c1)C(=O)N(C)[C@@H]1CC[C@@H](CC(=O)NCc3ccc(Cl)c(Cl)c3)O[C@@H]1CO2	.	.	.	.	3	.
CCNC(=S)N(Cc1ccco1)Cc1cc2cc3c(cc2[nH]c1=O)OCCO3	-1	62*	33	.	.	1
O=C(Nc1ccc2c(c1)[C@H]1C[C@H](CC(=O)N3CCOCC3)O[C@@H](CO)[C@H]1O2)c1cccnc1	.	.	.	.	-2	.
COc1ccccc1CCC(=O)OCC(=O)Nc1cccc(S(=O)(=O)N2CCCCC2)c1	-6	23	8	-5	5	2
Cc1ccc(NC2=NCC(Cc3ccc(Br)cc3)S2)cc1 (centres undefined)	-12	19	8	1	-11	0
COC(=O)c1ccc(NC(=O)Nc2ccccc2C)cc1	63	18	15	8	.	1
Cc1ccc(S(=O)(=O)N(C)C[C@@H]2Oc3ccc(NC(=O)Cc4ccccc4)cc3C(=O)N([C@H](C)CO)C[C@@H]2C)cc1	.	.	.	.	3	.
C[C@@H](NC(=O)C[C@@H]1C[C@H]2c3cc(NC(=O)c4ccc5c(c4)OCO5)ccc3O[C@H]2[C@@H](CO)O1)c1ccccc1	.	.	.	.	5	.
O=[N+]([O-])c1ccc(-c2nc(C(Cl)Cl)c3ccccc3n2)cc1	.	115*	65	-2	.	0
CCCc1nnc(NC(=O)c2nc(S(=O)(=O)Cc3ccc(C)cc3)ncc2Cl)s1	-73	-82	-80*	4	2	5
CCOc1ccc(N2C(=O)c3ccccc3C2=O)cc1	7	8	-1	.	43*	-1
COc1ccc(C(c2nnnn2CCc2ccccc2)N2CCN(C3CCCC3)CC2)cc1 (centres undefined)	4	-13	-4	-10	.	0
CC(=O)c1ccc(N/C=C/C(=O)c2ccc(Br)cc2)cc1	.	11	7	1	46*	3
CCOC(=O)c1sc(NC(=O)C2CCC2)cc1C	44	27	12	37*	50*	4
COc1ccc(-c2cc(C(=O)NCc3ccccc3)no2)cc1OC	8	-21	-1	.	-8	-1
COc1ccc(-c2noc(-c3ccccc3F)n2)cc1	33	32	8	14	-15	2
CC1CCN(C(=O)CSc2nc3ccccc3s2)CC1	38	54*	30	42*	33	7
CCCC(=O)Nc1ccc2c(c1)C(=O)N(C)[C@H]1CC[C@@H](CC(=O)N3CCc4ccccc4C3)O[C@H]1CO2	.	.	.	.	-8	.
Cc1ccc(SCc2cn3cccnc3n2)cc1	62	44	23	.	46*	4
O=C(/C=C/Nc1ccc(F)cc1F)c1cccs1	-11	77*	30	13	.	7
C[C@@H]1CN([C@@H](C)CO)C(=O)Cc2cc(NC(=O)NC3CCCCC3)ccc2O[C@H]1CN(C)Cc1ccc(C(=O)O)cc1	.	.	.	.	-2	.
